Drawing on PubChem BioAssay, this text covers z-score and composite z-score for 4 compounds.

Test [1] is described as follows: optical density shifts of acrAB sulA E. coli – strain DRC41, OD650, 48 h, E. coli filamentation inducer project, primary screen (AID 1152).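 Also: E. coli MC1000 strain DRC41 lacking acrAB efflux pump and sulA.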 The settings on record: higher = more signal, called active from +8 up or from −8 down.
Test [2] is described as follows: probe aLefty1 binding on compound microarray – biochemical, small-molecule microarray, 635/667 nm fluorescence, primary screen (AID 1153).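 Also: score merges spot fluorescence with signal-to-noise ratio from the scanned slide images.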 The settings on record: higher = more signal.
Test [3] is described as follows: plasmodial surface anion channel blockers, osmotic lysis – cell-based, P. falciparum Indochina, OD700, 1 h, primary screen (AID 1154). As to conditions: P. falciparum Indochina infected RBC osmotic lysis, higher = more signal, called active from +8 up or from −8 down.
The nature of test [4]: plasmodial surface anion channel blockers, osmotic lysis – cell-based, P. falciparum Indochina, OD700, 2 h, primary screen (AID 1155).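 Also: lysis reports solute entry through the parasite surface anion channel PSAC.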 As to conditions: P. falciparum Indochina infected erythrocytes, higher = more signal, called active from +8 up or from −8 down.
Test [5] can be described thus: changes in parasitized red cell lysis, either direction – P. falciparum Indochina, OD700, 3 h, PSAC antagonist project, primary screen (AID 1156). As to conditions: P. falciparum-infected erythrocytes, osmotic lysis, higher = more signal, called active from +8 up or from −8 down.
Test [6] in a line: plasmodial surface anion channel blockers, osmotic lysis – cell-based, P. falciparum Indochina, OD700, 18 h, primary screen (AID 1157). The settings on record: P. falciparum Indochina infected erythrocytes, osmotic lysis OD700, 18 h; higher = more signal, called active from +8 up or from −8 down.
Test [7] in a line: S6 kinase pathway phospho-S6 level changes – cell-based, A549, cytoblot, luminescence, serum-stimulated, primary screen (AID 1158).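 Also: serum-stimulated A549 lung adenocarcinoma cells; signal is phosphorylated S6 detected by cytoblot immunostaining with HRP secondary.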 As to conditions: 5 h, higher = more signal.
For test [8], the target named is NADPH oxidase 2 (Homo sapiens) (UniProt P04839). The experiment in a line: compounds shifting NOX2 Amplex Red fluorescence – cell-based, HEK293-NOX2, PMA-stimulated, NOX inhibitor project, primary screen (AID 1159). Also: test concentration not given here. The settings on record: 45 min, higher = more signal, called active from +8 up or from −8 down.
Test [9] addresses NADPH oxidase 4 (Homo sapiens) (UniProt Q9NPH5). The experiment in a line: compounds shifting NOX4 Amplex Red fluorescence – cell-based, HEK293-NOX4, tetracycline-induced, NOX inhibitor project, primary screen (AID 1160). As to conditions: HEK293-NOX4, Amplex Red H2O2 fluorescence, 45 min; higher = more signal, called active from +8 up or from −8 down.
Test [10] concerns the target NADPH oxidase 5 (Homo sapiens) (UniProt Q96PH1). As to the kind of experiment: compounds shifting NOX5 Amplex Red fluorescence – cell-based, HEK293-NOX5, NOX inhibitor project, primary screen (AID 1161). As to conditions: HEK293-NOX5, ionomycin, 45 min, higher = more signal.
Test [11] can be described thus: compound effects on lung adenocarcinoma cell viability – A549, calcein-AM fluorescence, 48 h, basal, profiling panel (AID 1162). Also: test concentration not given here. The settings on record: higher = more signal.
Test [12] in a line: compound effects on differentiated 3T3-L1 adipocyte viability – cell-based, 3T3-L1 adipocytes, calcein-AM fluorescence, 48 h, basal, profiling panel (AID 1163). Also: test concentration not given here. As to conditions: 3T3-L1 adipocytes viability, higher = more signal.
Test [13] can be described thus: compound effects on hepatocellular carcinoma cell viability – HepG2, calcein-AM fluorescence, 48 h, basal, profiling panel (AID 1164). Also: test concentration not given here. The settings on record: higher = more signal.
Test [14] is described as follows: compound effects on multiple myeloma cell viability – MM1S, calcein-AM fluorescence, 48 h, basal, profiling panel (AID 1165).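 Also: viability of MM1S multiple myeloma cells under basal unstimulated conditions; test concentration not given here.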 The settings on record: higher = more signal.
A short description of test [15]: calcein-AM signal in unstimulated myeloma cells – cell-based, calcein-AM fluorescence, 48 h, PK04 Diversity Set, profiling panel (AID 1166).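 Also: cells grown under basal conditions without added stimulus; test concentration not given here.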 The settings on record: RPMI8226 myeloma viability, higher = more signal.
The nature of test [16]: JC-1 mitochondrial signal, unstimulated HepG2 cells – cell-based, JC-1 fluorescence, 24 h, 100 nL compound, profiling panel (AID 1167). Also: test concentration not given here. The settings on record: HepG2 mitochondrial potential, higher = more signal.
Test [17] in a line: JC-1 mitochondrial signal, unstimulated adipocytes – cell-based, JC-1 fluorescence, 3T3-L1 adipocytes, 24 h, 100 nL compound, profiling panel (AID 1168). Also: test concentration not given here. The settings on record: JC-1 mitochondrial fluorescence, higher = more signal, called active from +8 up or from −8 down.
The nature of test [18]: JC-1 mitochondrial signal, unstimulated myeloma cells – cell-based, JC-1 fluorescence, RPMI8226, 24 h, 100 nL compound, profiling panel (AID 1169). Also: test concentration not given here. As to conditions: JC-1 mitochondrial potential fluorescence, higher = more signal.
A short description of test [19]: JC-1 mitochondrial signal, unstimulated MM1S myeloma – cell-based, JC-1 fluorescence, 24 h, 100 nL compound, profiling panel (AID 1170). Also: test concentration not given here. The settings on record: MM1S mitochondrial potential, higher = more signal.
Test [20] is described as follows: resazurin metabolic signal in A549 cells – cell-based, resazurin fluorescence, 24 h, PK04 Diversity Set, profiling panel (AID 1171). Also: test concentration not given here. The settings on record: A549 viability, higher = more signal, called active from +8 up or from −8 down.

Calls of active or inactive are those of the source.

NADPH oxidase 4 (Homo sapiens), sequence (Q9NPH5 whole entry, looked up): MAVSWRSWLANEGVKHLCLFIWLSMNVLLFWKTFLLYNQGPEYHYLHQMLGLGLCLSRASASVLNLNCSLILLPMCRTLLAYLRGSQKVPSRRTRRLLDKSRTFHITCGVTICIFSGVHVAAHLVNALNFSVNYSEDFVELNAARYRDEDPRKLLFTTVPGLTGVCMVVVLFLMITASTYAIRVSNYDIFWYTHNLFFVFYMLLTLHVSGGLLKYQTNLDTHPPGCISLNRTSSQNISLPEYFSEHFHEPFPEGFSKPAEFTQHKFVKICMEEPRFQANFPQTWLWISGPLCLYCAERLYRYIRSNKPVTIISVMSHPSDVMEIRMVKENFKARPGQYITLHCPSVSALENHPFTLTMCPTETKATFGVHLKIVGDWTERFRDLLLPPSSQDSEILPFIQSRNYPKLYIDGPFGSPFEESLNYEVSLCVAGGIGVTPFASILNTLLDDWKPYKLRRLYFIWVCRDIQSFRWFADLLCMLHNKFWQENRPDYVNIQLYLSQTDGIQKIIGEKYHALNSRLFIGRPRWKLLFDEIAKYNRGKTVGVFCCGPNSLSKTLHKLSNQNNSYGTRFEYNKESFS
NADPH oxidase 5 (Homo sapiens), sequence (Q96PH1 whole entry, looked up): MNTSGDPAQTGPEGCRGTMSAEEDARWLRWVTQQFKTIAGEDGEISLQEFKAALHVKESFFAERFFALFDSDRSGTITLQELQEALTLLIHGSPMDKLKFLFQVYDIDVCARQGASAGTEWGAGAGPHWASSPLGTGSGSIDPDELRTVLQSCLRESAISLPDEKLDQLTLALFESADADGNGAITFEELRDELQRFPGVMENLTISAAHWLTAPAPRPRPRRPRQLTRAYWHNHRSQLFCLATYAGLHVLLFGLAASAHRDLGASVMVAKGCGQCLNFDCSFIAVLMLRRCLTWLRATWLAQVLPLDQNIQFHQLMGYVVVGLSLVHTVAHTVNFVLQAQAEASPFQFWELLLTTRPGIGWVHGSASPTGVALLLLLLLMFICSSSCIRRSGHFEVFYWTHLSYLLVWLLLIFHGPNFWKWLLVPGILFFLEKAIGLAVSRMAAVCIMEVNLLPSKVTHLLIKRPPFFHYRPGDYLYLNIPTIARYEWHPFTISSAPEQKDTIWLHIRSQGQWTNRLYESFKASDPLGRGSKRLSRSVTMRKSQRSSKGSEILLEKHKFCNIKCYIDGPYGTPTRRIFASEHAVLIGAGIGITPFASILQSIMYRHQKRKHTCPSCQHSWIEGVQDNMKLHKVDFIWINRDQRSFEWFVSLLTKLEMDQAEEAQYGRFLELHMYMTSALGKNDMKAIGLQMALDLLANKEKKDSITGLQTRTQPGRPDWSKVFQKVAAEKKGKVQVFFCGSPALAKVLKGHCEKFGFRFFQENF
NADPH oxidase 2 (Homo sapiens), sequence (P04839 whole entry, looked up): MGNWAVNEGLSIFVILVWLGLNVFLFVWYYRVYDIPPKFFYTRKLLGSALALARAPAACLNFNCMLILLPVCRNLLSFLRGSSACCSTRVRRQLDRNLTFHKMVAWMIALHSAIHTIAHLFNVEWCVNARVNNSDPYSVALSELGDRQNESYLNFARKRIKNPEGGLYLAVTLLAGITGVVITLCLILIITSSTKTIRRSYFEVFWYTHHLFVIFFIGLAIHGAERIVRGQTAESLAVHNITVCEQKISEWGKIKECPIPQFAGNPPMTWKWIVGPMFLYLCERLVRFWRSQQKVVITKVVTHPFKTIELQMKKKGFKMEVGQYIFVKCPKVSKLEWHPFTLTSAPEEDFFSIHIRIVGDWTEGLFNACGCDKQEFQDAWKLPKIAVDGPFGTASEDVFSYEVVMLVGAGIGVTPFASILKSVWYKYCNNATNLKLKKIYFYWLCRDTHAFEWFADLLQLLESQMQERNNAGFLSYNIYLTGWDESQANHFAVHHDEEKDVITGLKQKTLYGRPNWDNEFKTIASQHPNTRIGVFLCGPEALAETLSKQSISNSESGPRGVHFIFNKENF

`O=C1NC(=O)C2C1C=CC(C(O)Cc1ccccc1)N2Nc1ccccn1` (stereo not given): the z-score in [1] was 0.79 (inactive); in test [3] it was 0.541 (inactive); in test [4] it was -0.67 (inactive); in test [5], -0.255 (inactive); in [6] it was -0.422 (inactive); in [7], 0.91. The z-score in test [8] was -1.58 (inactive); in test [9], -2.54 (inactive); in test [10], -1.8; in test [11] it was 0.379; in test [12] it was -0.949; in [13] it was 1.16. The z-score in test [14] is -0.171; in test [15], -0.87; in test [16], 0.0266; in [17], 0.272 (inactive); in test [18] it was 0.477; in [19] it was -0.684. Also, the z-score in test [20] was -1.22 (inactive). This compound also had a composite z-score in test [2] of 0.165.
In the case of `COC(=O)CC=C[C@@H](C)[C@H](OC)c1ccccc1Br`, the z-score in [1] was -0.119 (inactive); in test [3], 0.727 (inactive); in test [4], 0.716 (inactive); in [5], 0.216 (inactive); in [6], 0.367 (inactive); in test [7], -0.0689. Besides, the z-score is -0.524 (inactive) in [8]; 0.055 (inactive) in test [9]; -0.297 in [10]; 0.408 in test [11]; -0.662 in test [12]; 0.99 in [13]. Besides, the z-score is -0.154 in test [14]; -1.15 in test [15]; 0.845 in test [16]; -0.288 (inactive) in [17]; 0.0131 in [18]; -0.515 in test [19]. Besides, in [20], the z-score is -0.0428 (inactive). Also, the composite z-score in test [2] was -0.245.
In the case of `COC(=O)[C@H](C)NC(=O)CCC1CC(OC(=O)NCc2ccc3c(c2)OCO3)CC2(CCCC(COC(=O)NCCOc3ccccc3)O2)O1` (stereo not given in full), the z-score is -0.638 (inactive) in test [1]; -1.1 (inactive) in test [3]; -0.123 (inactive) in test [4]; -0.409 (inactive) in test [5]; -0.323 (inactive) in test [6]; 1.48 in test [7]. For the same compound, the z-score in test [8] is -0.245 (inactive); in test [9] it was 0.758 (inactive); in test [10], 0.214; in test [11] it was 1.99; in test [12], 0.714; in [13], 0.748. In addition, the z-score in test [14] is 0.0937; in [15], 0.487; in [16], 0.916; in test [17], 1.67 (inactive); in test [18], -0.647; in test [19] it was -1.09. Also, the z-score in test [20] was 0.294 (inactive). The same compound showed a composite z-score in test [2] of -0.414.
Take `C[C@@H](c1ccccc1)N1C(=O)[C@H]2[C@H]3[C@H](O)[C@H](O)CC(=NNC(=O)OCc4ccccc4)[C@H]3CC[C@H]2C1=O`: the z-score was 0.645 (inactive) in test [1]; 3.27 (inactive) in test [3]; 1.03 (inactive) in test [4]; 0.0197 (inactive) in test [5]; 0.0072 (inactive) in test [6]; 0.296 in test [7]. Further, the z-score was 0.982 (inactive) in test [8]; 1.08 (inactive) in test [9]; 0.412 in test [10]; -0.34 in test [11]; -0.903 in test [12]; -0.208 in [13]. The z-score in [14] was -0.0615; in test [15], 0.127; in [16] it was -1.05; in test [17] it was -0.0829 (inactive); in test [18] it was 0.502; in test [19] it was 0.00989. Moreover, the z-score in [20] was -0.0339 (inactive). Also, the composite z-score in test [2] came to 0.107.
